Tested on: LEGO organoid PT (PTEN-/-; TP53-/-)
Test: bioluminescence (viable cell) signal fold change after vs before treatment, normalised to DMSO (ratio); higher = more tumour cell growth / less inhibition
Details: 10 µM; treatment time 6 days
Description: (§1)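 Luc2-labelled iPSC-derived glioblastoma-like organoids (LEGOs, genotypes PT = PTEN-/-;TP53-/-, PTCC = plus CDKN2A/B-/-, PTN = plus NF1-/-) were treated with 10 uM drug for 6 days (applied every other day) at 37 C. Bioluminescence imaging was done before treatment and 2 days after the last dose. BLI signals were normalised to the DMSO control on the same day and then to the pre-treatment signal (N=3).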

Row | SMILES | bioluminescence
1 | Cl.Cl.OCCOCCN1CCN(C(c2ccccc2)c2ccc(Cl)cc2)CC1 (centres undefined) [Hydroxyzine dihydrochloride] | 1.29
2 | Cc1ccccc1C(OCCN(C)C)c1ccccc1.Cl (centres undefined) [Orphenadrine hydrochloride] | 1.02
3 | CC(C(=O)O)c1cccc(C(=O)c2ccccc2)c1 (centres undefined) [Ketoprofen] | 0.893
4 | Cc1cnc(NC(=O)C2=C(O)c3ccccc3S(=O)(=O)N2C)s1 [Meloxicam] | 0.756
5 | OCCN1CCN(CCCN2c3ccccc3Sc3ccc(Cl)cc32)CC1 [Perphenazine] | 0.743
6 | CNCCC(Oc1ccc(C(F)(F)F)cc1)c1ccccc1.Cl (centres undefined) [Fluoxetine hydrochloride] | 0.929
7 | CN(C)CCOC(C)(c1ccccc1)c1ccccn1.O=C(O)CCC(=O)O (centres undefined) [Doxylamine succinate] | 0.83
8 | CCCN[C@H]1CCc2nc(N)sc2C1.Cl.Cl.O [Pramipexole 2HCl Monohydrate] | 1.35
9 | CO/N=C(\C(=O)N[C@@H]1C(=O)N2C(C(=O)[O-])=C(COC(C)=O)CS[C@H]12)c1csc(N)n1.[Na+] [Cefotaxime sodium] | 0.745
10 | CCCCN1CCCCC1C(=O)Nc1c(C)cccc1C.Cl (centres undefined) [Bupivacaine hydrochloride] | 1.37
11 | CC(=O)N[C@@H](CS)C(=O)O [Acetylcysteine] | 1.23
12 | CCN(CC)CC#CCOC(=O)C(O)(c1ccccc1)C1CCCCC1 (centres undefined) [Oxybutynin] | 0.449
13 | Cc1oncc1C(=O)Nc1ccc(C(F)(F)F)cc1 [Leflunomide] | 2.01
14 | CSc1ccc2c(c1)N(CCC1CCCCN1C)c1ccccc1S2.Cl (centres undefined) [Thioridazine hydrochloride] | 0.68
15 | CS(=O)(=O)CCNCc1ccc(-c2ccc3ncnc(Nc4ccc(OCc5cccc(F)c5)c(Cl)c4)c3c2)o1 [Lapatinib] | 1.62
16 | CC[C@@]1(O)C(=O)OCc2c1cc1n(c2=O)Cc2cc3c(CN(C)C)c(O)ccc3nc2-1.Cl [Topotecan hydrochloride] | 1.39
17 | Cl.O=C1CC2(CCCC2)CC(=O)N1CCCCN1CCN(c2ncccn2)CC1 [Buspirone hydrochloride] | 1.22
18 | CN(C)CC(c1ccc(O)cc1)C1(O)CCCCC1 (centres undefined) [Desvenlafaxine] | 1.01
19 | COc1cc(C(=O)NCc2ccc(OCCN(C)C)cc2)cc(OC)c1OC.Cl [Trimethobenzamide hydrochloride] | 1.11
20 | CS(=O)(=O)CCNCc1ccc(-c2ccc3ncnc(Nc4ccc(OCc5cccc(F)c5)c(Cl)c4)c3c2)o1.Cc1ccc(S(=O)(=O)O)cc1.Cc1ccc(S(=O)(=O)O)cc1 [Lapatinib Ditosylate] | 1.34
21 | Cl.N=C1CCCN1Cc1[nH]c(=O)[nH]c(=O)c1Cl [Tipiracil hydrochloride] | 0.741
22 | CNC(=O)c1cc(Oc2ccc(NC(=O)Nc3ccc(Cl)c(C(F)(F)F)c3)cc2)ccn1 [Sorafenib] | 0.335
23 | C[C@H]1COc2c(N3CCN(C)CC3)c(F)cc3c(=O)c(C(=O)O)cn1c23 [Levofloxacin] | 0.997
24 | CCCCCCCCCCC[C@@H](C[C@@H]1OC(=O)[C@H]1CCCCCC)OC(=O)[C@H](CC(C)C)NC=O [Orlistat] | 1.4
25 | CC(=O)Nc1ccc(O)cc1 [Acetaminophen] | 1.19
26 | Clc1ccc2c(c1)C(N1CCNCC1)=Nc1ccccc1O2 [Amoxapine] | 0.902

Tested on: LEGO organoid PTCC (PTEN-/-; TP53-/-; CDKN2A-/-; CDKN2B-/-)
Test: as above
Details: 10 µM; treatment time 6 days
Description: as §1

Row | SMILES | bioluminescence
27 | Cl.CN(C)CC\C=C1\c2ccccc2C=Cc2ccccc12 [Cyclobenzaprine hydrochloride] | 1.61
28 | CC(=O)OCC(=O)[C@@]1(O)CC[C@H]2[C@@H]3CCC4=CC(=O)C=C[C@]4(C)[C@H]3[C@@H](O)C[C@@]21C [Prednisolone-21-acetate] | 1.01
29 | C#Cc1cccc(Nc2ncnc3cc(OCCOC)c(OCCOC)cc23)c1.Cl [Erlotinib hydrochloride] | 1.66
30 | O=C(CCCN1CC=C(n2c(=O)[nH]c3ccccc32)CC1)c1ccc(F)cc1 [Droperidol] | 0.69
31 | COc1ccc([C@@H]2CC(=O)c3c(O)cc(O[C@@H]4O[C@H](CO[C@@H]5O[C@@H](C)[C@H](O)[C@@H](O)[C@H]5O)[C@@H](O)[C@H](O)[C@H]4O)cc3O2)cc1O [Hesperidin] | 0.805
32 | CCc1nc(N)nc(N)c1-c1ccc(Cl)cc1 [Pyrimethamine] | 1.06
33 | CCc1cccc2c3c([nH]c12)C(CC)(CC(=O)O)OCC3 (centres undefined) [Etodolac] | 0.917
34 | Cl.Clc1cccc(Cl)c1NC1=NCCN1 [Clonidine hydrochloride] | 1.29
35 | NS(=O)(=O)Cc1noc2ccccc12 [Zonisamide] | 1.19
36 | CCN(CC)CC(=O)Nc1c(C)cccc1C [Xylocaine] | 1.13
37 | CCCOc1ccc(S(=O)(=O)NCCC2CCCN2C)cc1-c1nc2c(CCC)nn(C)c2c(=O)[nH]1 (centres undefined) [Udenafil] | 1.32
38 | Cc1nc2c([nH]1)CCN(C(=O)c1ccc(NC(=O)c3ccccc3-c3ccccc3)cc1)c1ccccc1-2.Cl [Conivaptan hydrochloride] | 3.25
39 | Cl.Cl.OCCOCCN1CCN(C(c2ccccc2)c2ccc(Cl)cc2)CC1 (centres undefined) [Hydroxyzine dihydrochloride] | 0.859
40 | Cc1ccccc1C(OCCN(C)C)c1ccccc1.Cl (centres undefined) [Orphenadrine hydrochloride] | 1.18
41 | CC(C(=O)O)c1cccc(C(=O)c2ccccc2)c1 (centres undefined) [Ketoprofen] | 1.2
42 | Cc1cnc(NC(=O)C2=C(O)c3ccccc3S(=O)(=O)N2C)s1 [Meloxicam] | 1.15
43 | OCCN1CCN(CCCN2c3ccccc3Sc3ccc(Cl)cc32)CC1 [Perphenazine] | 0.615
44 | CNCCC(Oc1ccc(C(F)(F)F)cc1)c1ccccc1.Cl (centres undefined) [Fluoxetine hydrochloride] | 1.74
45 | CN(C)CCOC(C)(c1ccccc1)c1ccccn1.O=C(O)CCC(=O)O (centres undefined) [Doxylamine succinate] | 1.17

Row | SMILES | bioluminescence
46 | CCCN[C@H]1CCc2nc(N)sc2C1.Cl.Cl.O [Pramipexole 2HCl Monohydrate] | 0.567
47 | CO/N=C(\C(=O)N[C@@H]1C(=O)N2C(C(=O)[O-])=C(COC(C)=O)CS[C@H]12)c1csc(N)n1.[Na+] [Cefotaxime sodium] | 1.45
48 | CCCCN1CCCCC1C(=O)Nc1c(C)cccc1C.Cl (centres undefined) [Bupivacaine hydrochloride] | 1.22
49 | CC(=O)N[C@@H](CS)C(=O)O [Acetylcysteine] | 1.21
50 | CCN(CC)CC#CCOC(=O)C(O)(c1ccccc1)C1CCCCC1 (centres undefined) [Oxybutynin] | 0.776
51 | Cc1oncc1C(=O)Nc1ccc(C(F)(F)F)cc1 [Leflunomide] | 1.3
52 | CSc1ccc2c(c1)N(CCC1CCCCN1C)c1ccccc1S2.Cl (centres undefined) [Thioridazine hydrochloride] | 0.704
53 | CS(=O)(=O)CCNCc1ccc(-c2ccc3ncnc(Nc4ccc(OCc5cccc(F)c5)c(Cl)c4)c3c2)o1 [Lapatinib] | 0.878
54 | CC[C@@]1(O)C(=O)OCc2c1cc1n(c2=O)Cc2cc3c(CN(C)C)c(O)ccc3nc2-1.Cl [Topotecan hydrochloride] | 0.236
55 | Cl.O=C1CC2(CCCC2)CC(=O)N1CCCCN1CCN(c2ncccn2)CC1 [Buspirone hydrochloride] | 1.47
56 | CN(C)CC(c1ccc(O)cc1)C1(O)CCCCC1 (centres undefined) [Desvenlafaxine] | 1.07
57 | COc1cc(C(=O)NCc2ccc(OCCN(C)C)cc2)cc(OC)c1OC.Cl [Trimethobenzamide hydrochloride] | 0.906
58 | CS(=O)(=O)CCNCc1ccc(-c2ccc3ncnc(Nc4ccc(OCc5cccc(F)c5)c(Cl)c4)c3c2)o1.Cc1ccc(S(=O)(=O)O)cc1.Cc1ccc(S(=O)(=O)O)cc1 [Lapatinib Ditosylate] | 1.03
59 | Cl.N=C1CCCN1Cc1[nH]c(=O)[nH]c(=O)c1Cl [Tipiracil hydrochloride] | 1.21
60 | CNC(=O)c1cc(Oc2ccc(NC(=O)Nc3ccc(Cl)c(C(F)(F)F)c3)cc2)ccn1 [Sorafenib] | 0.105
61 | C[C@H]1COc2c(N3CCN(C)CC3)c(F)cc3c(=O)c(C(=O)O)cn1c23 [Levofloxacin] | 0.587
62 | CCCCCCCCCCC[C@@H](C[C@@H]1OC(=O)[C@H]1CCCCCC)OC(=O)[C@H](CC(C)C)NC=O [Orlistat] | 0.925
63 | CC(=O)Nc1ccc(O)cc1 [Acetaminophen] | 0.686
64 | Clc1ccc2c(c1)C(N1CCNCC1)=Nc1ccccc1O2 [Amoxapine] | 1.25

Reference: the supplement of paper PMC10811239
